Screens from PubChem.
Sampled rows, rich in hits. Any-hit rate of the full collection: about 3%.
Wnt bcat act: activates Wnt/beta-catenin signaling in a reporter cell assay; activation, % at 9.35 µM; activator, plate reader; actives 1.2% (n = 300,000); AID 743398; in the data active means activation above about 30%, passing the limit was not always enough; inconclusive means no clear call, values can overlap the other calls;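 further: 0% = neutral control wells and 100% = positive control wells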
MITF act: increases MITF-driven TRPM1 promoter luciferase signal | SK-MEL-5 TRPM1-promoter luciferase, 24 h; % of positive control, neutral wells = 0 | activation, % at 12.5 µM | actives 0.75% (n = 300,000) | AID 588334;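 active means mean activation of at least 80% with every replicate also reaching 80%; inconclusive means mean reaches 80% but some replicate falls short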;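 further: 0% = neutral control wells and 100% = parthenolide positive control wells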
Vif inh: blocks HIV Vif function; inhibition, % at 7.49 µM; actives 0.35% (n = 340,000); HEK293T cells, Vif self-association by quenched fluorescence, imaging, 24 h; AID 602346; in the data active means inhibition above about 50%, passing the limit was not always enough; inconclusive means no clear call, values can overlap the other calls; inactive means below about 31%
Glyco luc inh: N-linked glycosylation inhibition. D54 ERlucT glycosylation luciferase reporter, 24 h; percent of 100 nM tunicamycin response. reporter increase, % at 12.5 µM. actives 0.23% (n = 360,000). AID 588692;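 active means mean luciferase reporter signal, scaled so untreated is 0 and the glycosylation-blocking control 100, at or above a set limit in every replicate; inconclusive means mean reaches the limit but not every replicate does; inactive means mean below the limit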;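 further: luciferase carries N-glycosylation sites so blocking glycosylation raises the light; 0% = median of neutral control wells and 100% = median of 100 nM tunicamycin wells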
esBAF inh: blocks esBAF chromatin remodeling in mouse ES cells | Bmi1-luciferase knock-in reporter, 24 h; 100% = twice the neutral-well signal | reporter increase, % at 12.5 µM | actives 2% (n = 350,000); in the data active means activation above about 40%; inconclusive means no clear call, values can overlap the other calls;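 further: 0% = median of the plate's neutral control wells and 100% = double that signal; a rise in the Bmi1 reporter signal indicates esBAF inhibition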
PfHsp90 set2: growth inhibition of yeast expressing Plasmodium Hsp90 | inhibition, % at 9.4 µM | actives 0.32% (n = 310,000) | S. cerevisiae expressing PfHsp90, BacTiter-Glo ATP, 48 h; yeast lacking PDR1 and PDR3 efflux regulators;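 active means every replicate shows inhibition above about 80%, whatever the replicate mean, limit read from the data; inconclusive means mean inhibition reaches the set limit but some replicate falls short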;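 further: 0% = DMSO neutral controls and 100% = 20 µM radicicol positive controls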
* marks the source's active call; other numbers are inactive results; i = inactive; ? = inconclusive; . = no result given.

SMILES	Wnt bcat act	MITF act	Vif inh	Glyco luc inh	esBAF inh	PfHsp90 set2
N#C[C@@H]1[C@@H](c2ccc(C#Cc3ccccc3F)cc2)[C@@H](CO)N1C(=O)C1CCCCC1	.	.	.	.	51*	.
CCCOC(=O)c1c(NC(=O)/C=C/c2cnn(C)c2C)sc(C(=O)OC)c1C	-4	30	-3	2	7	21
Cc1ccc(C)c(NC(=O)/C(C#N)=C/c2ccc[nH]2)c1	-1	-11	-5	-3	7	13
Cn1c(NCCc2ccncc2)nc2cc(-c3ccccc3)sc2c1=O	-1	.	14	-3	56*	.
C[C@H](CO)N1C[C@H](C)[C@H](CN(C)C)Oc2ncc(-c3ccccc3)cc2C1=O	.	.	.	.	2	.
O=[N+]([O-])c1cc2c(cc1/C=N/Nc1nc(Nc3ccccc3)nc(N3CCCCC3)n1)OCO2	-4	.	-15	-1	40	.
O=C(COc1ccccc1Br)Nc1ccc2c(c1)OCCCO2	0	108*	10	-7	51*	-11
COc1ccc(CC(=O)Nc2ccc(F)c(S(=O)(=O)N3CCOCC3)c2)cc1	1	-5	11	4	-5	5
O=c1[nH]c(SCc2cccc(Cl)c2)nc2ccccc12	0	2	-4	1	.	12
COc1cccc(NC(=S)N2C3CCCC2CC(NC(=O)C2CC2)C3)c1 (stereo not drawn)	-3	3	2	4	12	1
CC(C)c1ccc(-n2nc3ccc(N)cc3n2)cc1	38*	-17	-3	-13	-45	-14
COCC(=O)n1nc(-c2ccccc2)nc1NCc1ccc(N(C)C)cc1	10	46	1	1	50*	13
CCN(CC)S(=O)(=O)c1cccc(C(=O)NN2Cc3ccccc3C2=N)c1	-5	-3	-4	2	2	-12
COCCNC(=O)C(=O)NCC1OCCN1S(=O)(=O)c1cccs1 (stereo not drawn)	-2	2	2	3	1	0
Cc1ccc(CNC(=O)NCc2ccccc2)cc1	7	13	.	0	.	-1
O=c1c2ccccc2nc(-c2ccc(Br)cc2)n1Cc1ccccc1	1	1	-3	-5	-8	-48
CC(NC(=O)C1CCN(CCOc2ccc(Cl)cc2)CC1)c1cccc2ccccc12 (stereo not drawn)	-3	.	66*	1	-9	.
CC(=O)/C(=C(/O)c1ccccc1)c1nc2ccccc2[nH]1	6	85*	-5	-2	37	2
O=C(Cc1ccncc1)Nc1ccc2c(c1)[C@@H]1C[C@@H](CC(=O)NC3CCCCC3)O[C@H](CO)[C@@H]1O2	.	.	.	.	10	.
CCCNC(=O)CSc1nccn1Cc1ccco1	2	-5	-1	2	.	-2
Cc1ccsc1C(=O)N/N=C/C=C/c1ccccc1[N+](=O)[O-]	.	44	-2	1	45*	-11
O=C(CCCCn1c(=O)[nH]c2ccsc2c1=O)NCCc1ccccc1	37*	10	0	1	3	-14
N#CC(Cc1cccs1)c1nc2ccccc2[nH]1 (stereo not drawn)	1	.	-8	3	11	.
Cn1cc(C=O)c(-c2ccc3c(c2)OCCCO3)n1	11	49	9	2	29	-4
CC1(C(=O)NS(=O)(=O)C2CC2)CCCN(C(=O)COc2ccccc2)C1 (stereo not drawn)	.	.	.	3	1	.
SMILES	Wnt bcat act	MITF act	Vif inh	Glyco luc inh	esBAF inh	PfHsp90 set2
O=C(NCCCCc1ccccc1)c1ccc(Br)cc1	3	.	8	0	12	112*
C/C(=N\Nc1ncnc2sc(C)c(C)c12)c1ccccn1	-6	-67	i	10	-26	104*
COc1ccc(/C=C/c2nc3ccccc3n2Cc2ccc(OC)c(OC)c2)cc1	23	108*	-5	-9	?	.
CCOc1cccc(C(=O)Nc2cccc(-c3nnc(-c4ccccc4)o3)c2)c1	6	27	12	-5	43*	-30
O=C(/C=C/c1ccco1)NC(=S)Nc1ccccn1	42*	.	8	1	46*	.
NC(CC(=O)O)c1cccc(OCc2ccccc2)c1 (stereo not drawn)	.	-6	-2	1	4	-13
CCOc1ccc(/C=C2\CCC(C3CCCC3)C2=O)cc1 (stereo not drawn)	?	123*	-7	-8	-6	26
CSc1ccccc1NC(=O)c1ccc(Br)o1	6	48	29	-1	52*	4
O=C(Nc1nnc(SCc2ccc(Cl)cc2)s1)C1CC(=O)N(Cc2ccccc2)C1 (stereo not drawn)	34*	4	-9	1	-14	-2
